This is part of a sample that, as a whole, favours compounds with a hit. Of some 79,000 tested, about 15% had one in any assay. Unmarked numbers belong to inactive results. No stated cut-off is given here; in the data, active means growth inhibition above about 70%; inactive means the rest.
Experiment: NCI Yeast Anticancer Drug Screen. Data for the bub3 strain (AID 167)
Settings: S. cerevisiae bub3 mutant strain, at 50.0 µM, stronger effect = higher value
How it was run: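 Whole-cell yeast assay. The mutant strain was incubated with compounds, and growth inhibition was determined by comparison with vehicle-treated cells.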
`CN1CCCNCCN(CCc2ccccn2)CCCN(C)CC1` gave a growth inhibition of 0.15%. In the case of `CC(C)(c1ccc(O)c([N+](=O)[O-])c1)c1ccc(O)c([N+](=O)[O-])c1`, the growth inhibition was -2.9%. `CCOC(=O)C(NC(=O)C(CCCCNP(=O)(OCC)OCC)NC(=O)C(C)NC(C)=O)C(C)C` (stereo not drawn) gave a growth inhibition of -1.35%. Compound `CC(=O)Nc1cc(C)cc(Br)c1` has a growth inhibition of 1.5%. With `O=C(O)COc1ccccc1OCC(=O)O` the growth inhibition was -0.1%. Work on `CC(=O)CC(C)(C)c1cc(CC(C)(C)C(N)=O)on1` yielded a growth inhibition of 11.3%. Compound `CCOC(=O)C(C#N)=C1c2ccccc2Oc2ccccc21` has a growth inhibition of 6.95%. Compound `CN1NC(c2ccc(Cl)cc2)=C(C#N)C(=O)CC1c1ccccc1` (stereo not drawn) has a growth inhibition of -20.4%. `CN(C)c1nc(N(C)C)c2cnn(C)c2n1` gave a growth inhibition of -2.7%. `Cc1ccc(Nc2nc(C)c(C(=O)C/C(=N/NC(N)=S)C(=O)Nc3cc(Cl)cc(Cl)c3)s2)cc1` gave a growth inhibition of -13.4%. In the case of `OCn1c2ccccc2c2ccccc21`, the growth inhibition was 35.9%. With `CCCCn1cc(C(=O)O)c(=O)c2c3sccc3ccc21` the growth inhibition was -9.5%. `CCOC(=O)C1CN(C2CCCCC2)CCC1=O` (stereo not drawn) showed a growth inhibition of 1.4%. `O=C1/C(=C/c2cccs2)CCc2ccccc21` gave a growth inhibition of 9.7%. `C=CCOc1cc(=O)[nH]c2ccccc12` gave a growth inhibition of -0.45%. In the case of `CCOC(=O)c1ccccc1[N+](=O)[O-]`, the growth inhibition was 6.7%. In the case of `O=C1OCCC2(CCN(Cc3ccccc3)CC2)O1`, the growth inhibition was -1.45%. Work on `CCCCC1CCC(C(=O)O)=NC1` (stereo not drawn) yielded a growth inhibition of -0.45%.

— PubChem BioAssay (NCI)
